In the library only some 2.3% were active in any assay of this set; here they are far more common.
CHRM1 PAM – human M1 muscarinic receptor positive allosteric modulators, primary screen, CHO-K1 cells, Fluo-8 calcium fluorescence, 1536-well; actives 0.088% (n = 360,000); Muscarinic acetylcholine receptor M1 (Homo sapiens), P11229; CHO-K1 hM1, ACh EC20; 0% = ACh EC20, 100% = maximal ACh; activation, % at 3 µM; in the data active = activation above about 19%, passing the limit was not always enough
Target sequence (P11229 whole entry, looked up): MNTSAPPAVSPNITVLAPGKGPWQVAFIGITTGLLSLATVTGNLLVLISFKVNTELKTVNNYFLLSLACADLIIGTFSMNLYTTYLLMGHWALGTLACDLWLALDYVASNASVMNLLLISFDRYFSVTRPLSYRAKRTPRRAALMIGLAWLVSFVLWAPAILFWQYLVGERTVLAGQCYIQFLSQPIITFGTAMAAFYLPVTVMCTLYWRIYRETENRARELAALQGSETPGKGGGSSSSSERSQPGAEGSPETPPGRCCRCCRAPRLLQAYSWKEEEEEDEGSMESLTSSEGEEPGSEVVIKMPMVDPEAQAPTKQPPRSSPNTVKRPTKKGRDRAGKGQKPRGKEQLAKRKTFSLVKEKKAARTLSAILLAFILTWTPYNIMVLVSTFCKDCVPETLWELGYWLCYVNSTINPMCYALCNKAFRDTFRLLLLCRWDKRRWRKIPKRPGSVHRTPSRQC
M1 antag – human M1 muscarinic receptor antagonists, primary screen, CHO-K1 cells, Fluo-8 calcium fluorescence, 1536-well. CHO-K1 hM1, ACh EC80 antagonist. inhibition, % at 3 µM. actives 1.3% (n = 360,000);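 active = percent inhibition above its own plate's cutoff, namely the mean of that plate's compound wells plus 3 SD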;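 also: peak over basal fluorescence ratio during 140 s after agonist addition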
M1 PAM parental – nonselective calcium activators in parental CHO-K1 cells, primary screen, counter-screen for M1 PAM project, cell-based, Fluo-8 calcium fluorescence, full deck, 1536-well; ATP EC20; 0% at ATP EC20, 100% at ATP max; activation, % at 3 µM; actives 0.02% (n = 360,000);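 active = activation above the run cutoff, the mean activation of all test compounds plus 3 SD, cut at about 40% in these data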;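 also: peak over basal fluorescence ratio in a 140 s read after ATP addition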
CHO-K1 Ca antag – M1 antagonist counterscreen hit in parental CHO-K1 cells; inhibition, % at 3 µM; actives 0.6% (n = 360,000); AID 602250; ATP-induced calcium, Fluo-8 fluorescence;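 active = inhibition above a per-plate cutoff, the plate's mean sample inhibition plus 3 SD, cut at about 24% in these data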
CHO-K1 Ca ag – counter-screen for M1 agonists: effect in parental CHO-K1 cells | Fluo-8 calcium fluorescence; scaled to maximal ATP response, vehicle zero | activation, % at 3 µM | actives 0.48% (n = 360,000); in the data active = activation above about 15%;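 also: untransfected CHO-K1 host cells lacking M1 receptor as counterscreen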
CHRM1 agonist – human M1 muscarinic receptor agonists, primary screen, Fluo-8 calcium fluorescence, CHO-K1 cells, HTS; activation, % at 3 µM; actives 0.33% (n = 360,000); CHO-K1 hM1, agonist mode; 0% DMSO, 100% acetylcholine EC100; Muscarinic acetylcholine receptor M1 (Homo sapiens), P11229;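 active = activation above the run's mean compound activation plus 3 SD, cut at about 16% in these data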;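 also: peak over basal fluorescence ratio within a 140 s kinetic read after compound addition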
Each line names hits and unclear results; the compound was inactive in the other large screens.

O=C(Nc1cccc(F)c1)C1CCN(S(=O)(=O)c2cccc3nonc23)CC1	CHO-K1 Ca ag 20
CCOc1cc(CNn2cnnc2)cc(Br)c1OCC(=O)NC1CCCCC1	CHO-K1 Ca antag 29
COC(=O)c1cc(NC(=O)Cc2ccccc2[N+](=O)[O-])cc(C(=O)OC)c1	CHO-K1 Ca ag 15
COc1ccc(NC(=O)CN(C)CC(=O)Nc2sc3c(c2C#N)CCC3)cc1	M1 antag 34
COc1ccccc1CNC(=O)c1n[nH]c2ccccc12	CHO-K1 Ca ag 17.1
Cc1ccccc1-c1cc2nc(OCC3CCCO3)n(C)c(=O)c2s1 (stereo not drawn)	none
CC(Sc1ccc(Cl)cc1)C(=O)N(C)CC(=O)Nc1ccc(N2CCOCC2)cc1 (stereo not drawn)	M1 antag 18.4
Cc1ccc([N+](=O)[O-])c(OCCN2CCc3ccccc3C2)c1	none
CC1(C(=O)Nc2cnc3ccccc3c2)CCN1Cc1cc2ccccc2o1 (stereo not drawn)	CHO-K1 Ca antag 35
COc1ccc(-n2cc(-c3ccccc3)c3c(N4CCOCC4)ncnc32)cc1	M1 antag 39.7
CCOC(=O)C1(C)CCCN(C(=O)c2c(-c3ccccc3)noc2C)C1 (stereo not drawn)	none
O=C(Nc1ccccc1N1CCOCC1)c1ccc(Cl)c(S(=O)(=O)NCc2ccco2)c1	CHO-K1 Ca ag 17
CN1CCN(C(=O)/C(=C/c2ccc(F)cc2)c2ccsc2)CC1	M1 antag 98
CN(C)c1ccc(C(=O)N2CCC2(C)C(=O)O)cc1 (stereo not drawn)	none
COc1ccccc1/C(C)=N/Oc1cc(N)cc([N+](=O)[O-])c1	none
C=CCN1C(=O)c2ccc(C(=O)N(CCOC)c3c(N)n(CCCC)c(=O)[nH]c3=O)cc2C1=O	none
CC1Sc2ccc(S(=O)(=O)N3CCC(C(=O)NCC(C)c4ccccc4)CC3)cc2NC1=O (stereo not drawn)	M1 antag 46.5, CHO-K1 Ca ag 15.5
CC(C)(C)[C@H](NC(=O)c1ccc(N)c(Cl)c1)C(=O)N1CCC[C@H]1C(=O)N[C@H](C#N)CC(=O)O	none
CCOC(=O)c1cnc(-n2[nH]c(C)c(Cc3ccccc3)c2=O)[nH]c1=O	none
CCC(C)(C#CCN1CCCCC1)OCCC#N (stereo not drawn)	M1 antag 69.0
O=C(Nc1ccc(N2CCN(C(=O)c3ccco3)CC2)c(Cl)c1)c1cc2ccccc2o1	M1 antag 37
C[N+](C)(C)CCN(Cc1ccc(Cl)cc1)c1ccccn1	M1 antag 26, CHRM1 agonist 19
O=C(Nc1nc2c(Br)cccc2s1)C1CC1	none
COc1cccc(OCCCCN2CCCCC2)c1	none
COc1ccc(Cc2c(C(C)(C)C)nc3cc(C)c(Br)c(C)n23)c(C)c1	none (no result: CHRM1 PAM, M1 antag, CHRM1 agonist)
CCN1C(=O)C(CC(=O)Nc2ccccc2Cl)N(NC(=O)c2cccc(F)c2)C1=S (stereo not drawn)	none
CCN(C(=O)COC(=O)c1ccccc1Nc1ccccc1)c1c(N)n(Cc2ccccc2)c(=O)[nH]c1=O	none
COc1cccc(CN2CCCC(C(=O)Nc3ccc(-c4cscn4)cc3)C2)c1 (stereo not drawn)	M1 antag 35
CCOC(=O)CSc1cc(CS(=O)c2ccc(Cl)cc2)nc(-c2ccccc2)n1 (stereo not drawn)	none
CCN(C(=S)Nc1ccc(Oc2ccccc2)cc1)c1ccccc1	none
Cc1nc(S(=O)(=O)N2CCN(C3c4ccccc4-c4ccccc43)CC2)cn1C	none
COc1cccc(-c2ccc(NC(=O)C3CCCN(Cc4cnc(C)n4C)C3)cc2)c1 (stereo not drawn)	none
OC(CCCN1CCCCC1)(c1ccccc1)c1ccc(C(F)(F)F)cc1 (stereo not drawn)	M1 antag 82
O=C(COC(=O)COc1ccc(Br)cc1)NCc1ccccc1	none
CN(C)CCCN(Cc1ccccc1)C(=S)Nc1cccc(C(F)(F)F)c1	none
CCN(CC(=O)Nc1ccc(S(=O)(=O)N2CCCC2)cc1)CC(=O)Nc1ccccc1C(F)(F)F	none
COc1ccc(C(=O)OCC(=O)Nc2cccc(C(C)=O)c2)c(OC)c1OC	CHO-K1 Ca ag 16
CN(C)CCCN(Cc1ccccc1)C(=S)Nc1ccc(F)c(Cl)c1	M1 antag 38
COC(=O)c1ccc(CN2CCCC(C(=O)Nc3ccc(-c4ccn[nH]4)cc3)C2)cc1 (stereo not drawn)	CHRM1 agonist 36
COC(C[C@H]1O[C@@H]1[C@H](O)COCc1ccccc1)OC	none
CCOC(=O)N1CCN(c2nc(-c3ccco3)cc(C(F)(F)F)n2)CC1	none
CC(=O)Oc1ccc(Cn2c(C)c(C(=O)NC3CC3)sc2=O)cc1	none
COc1ccc(OC)c(NC(=O)Nc2ccc(Cl)cc2)c1	none
Cc1cc(C)c(N=C2SCC(=O)N2Cc2ccco2)c(C)c1	none
Cc1ccc(C2NC(=O)c3ccccc3O2)cc1 (stereo not drawn)	CHO-K1 Ca ag 19
Nc1cc(-c2ccccc2)n2c(n1)nc1ccccc12	M1 antag 92
CC(C)CN(CC(C)C)S(=O)(=O)N1CCC(C(=O)NCc2ccc3c(c2)OCO3)CC1	none
CCOc1ccc(C(C)=O)cc1CSC(=N)N	none
COc1cc2nc(C3CCC3)nc(N3CCN(c4ccccc4OC)CC3)c2cc1OC	M1 antag 66.2
CC(C)Oc1ccc(C2C(C#N)=C(N)Oc3c2oc(CO)cc3=O)cc1 (stereo not drawn)	CHO-K1 Ca ag 15.3
CCc1nc2ccc(C(=O)NCc3ccc4c(c3)OCO4)cn2c1N(C)Cc1ccc(OC)cc1	none
O=C(O)c1nc(-c2ccccc2)c(C(=O)NC2CC2)[nH]1	none
CC(=O)/C(C(=N)N1CCN(C(c2ccccc2)c2ccccc2)CC1)=C(\C)O	M1 antag 99
CN(C)c1ccc(CN(C(=O)COc2ccccc2)C2CCS(=O)(=O)C2)cc1 (stereo not drawn)	CHO-K1 Ca antag 27
COc1ccc2[nH]cc(CCNS(=O)(=O)c3ccc(C)cc3)c2c1	CHO-K1 Ca ag 26.1
O=C(c1ccc(S(=O)(=O)Nc2ccc(F)cc2)cc1)N1CCN(c2ccccn2)CC1	M1 antag 37, CHO-K1 Ca ag 17
CC(CNC(=O)c1ccc(NC2=NC3CS(=O)(=O)CC3S2)cc1)c1ccccc1 (stereo not drawn)	none
O=C(N/N=C/c1ccc2cccc(OCc3ccccc3)c2n1)c1ccc(Cl)cc1	M1 antag 34
COC(=O)c1[nH]c2c(c1C)C(=O)CC(c1ccc(OC)c(OC)c1)C2 (stereo not drawn)	CHO-K1 Ca ag 23

Source: PubChem BioAssay
